# The supplement of paper PMC8728848
# This excerpt belongs to a sample that is enriched for the strongest signals.
# B1: T7P4 (Tuber borchii) (protein)
# chain: GSHIGPYMSFYASSEDVRTIEEGGRTWLVGRARRADGSWQDIKLDLDNIIGNRDGHLTWGEQNFTQSASDIRFNFEGSNVPVLRAKLRNAAGGEQESDLNLGERLTNNNGDLVFN
# B2: LTL (Lotus tetragonolobus), P19664 (protein)
# chain: VSFNYTEFKDDGSLILQGDAKIWTDGRLAMPTDPLVNNPKTTRSAGRALYATPVPIWDSATGNVASFVTSFNFLFVIRELKYTPTDGLVFFLAPVGTEIPSGSTGGFLGIFDGSNGFNQFVAVEFDSYHNIWDPKSLRSSHVGIDVNSIMSLKAVNWNRVSGSLEKATIIYDSQTNILSVVMTSQNGQITTIYGTIDLKTVLPEKVSVGFSATTGNPEREKHDIYSWSFTSTLKEPEEQA
# Experiments:
# Assay in all cases: glycan array binding signal (z-score within array); higher = stronger binding
# Details in all cases: glycan notation: IUPAC condensed, linker removed
# [1] = target: Fuc(a1-2)Gal(b1-3)GalNAc(b1-3)Gal(b1-4)Glc
# Outline: (§1)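 The binding signal is a Z-score computed within each array. Data were drawn from 3228 arrays in the Consortium for Functional Glycomics database, restricted to those with a known protein sequence. Scores were averaged over arrays of the same protein sequence at different concentrations or buffers, and over linkers, and negative values can be taken as non-binding.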
# [2] = target: Fuc(a1-2)Gal(b1-3)GlcNAc(b1-3)Gal(b1-4)Glc
# Outline: as §1
# Fuc(a1-2)Gal(b1-4)GlcNAc = target: Fuc(a1-2)Gal(b1-4)GlcNAc
# Outline: as §1
# Gal(a1-3)Gal(b1-4)Glc = target: Gal(a1-3)Gal(b1-4)Glc
# Outline: as §1
# [3] = target: Gal(b1-3)GalNAc(b1-3)Gal(b1-4)Glc
# Outline: as §1
# [4] = target: Gal(b1-3)[Fuc(a1-4)]GlcNAc(b1-3)Gal(b1-4)GlcNAc
# Outline: as §1
# [5] = target: Gal(b1-3)[Neu5Ac(a2-6)]GalNAc
# Outline: as §1
# [6] = target: Gal(b1-3)[Neu5Ac(a2-6)]GlcNAc(a1-4)Gal(b1-4)Glc
# Outline: as §1
# [7] = target: Gal(b1-3)[Neu5Ac(a2-6)]GlcNAc(b1-6)Gal(b1-4)Glc
# Outline: as §1
# [8] = target: Gal(b1-3)[Neu5Ac(b2-6)]GalNAc
# Outline: as §1
# [9] = target: Gal(b1-4)GlcNAc(b1-3)Gal(b1-4)Glc
# Outline: as §1
# [10] = target: Gal(b1-4)GlcNAc(b1-6)GalNAc
# Outline: as §1
# Gal3S(b1-4)Glc = target: Gal3S(b1-4)Glc
# Outline: as §1
# Gal4S(b1-4)GlcNAc = target: Gal4S(b1-4)GlcNAc
# Outline: as §1
# GalNAc(a1-3)Gal = target: GalNAc(a1-3)Gal
# Outline: as §1
# [11] = target: GlcNAc(b1-2)Gal(b1-3)GlcNAc
# Outline: as §1
# [12] = target: Man(a1-2)Man(a1-3)[Man(a1-6)]Man(a1-6)[Man(a1-2)Man(a1-3)]Man(b1-4)GlcNAc(b1-4)GlcNAc
# Outline: as §1
# [13] = target: Man(a1-3)[Man(a1-6)]Man(a1-6)[Man(a1-2)Man(a1-3)]Man(b1-4)GlcNAc(b1-4)GlcNAc
# Outline: as §1
# [14] = target: Man(a1-3)[Man(a1-6)]Man(b1-4)GlcNAc(b1-4)GlcNAc
# Outline: as §1
# [15] = target: Neu5Ac(a2-3)Gal(b1-4)GlcNAc6S
# Outline: as §1
# [16] = target: Neu5Ac(a2-3)Gal6S(b1-4)GlcNAc
# Outline: as §1
# [17] = target: Neu5Ac(a2-8)Neu5Ac(a2-8)Neu5Ac(a2-8)Neu5Ac(a2-3)[GalNAc(b1-4)]Gal(b1-4)Glc
# Outline: as §1
# [18] = target: Fuc(a1-2)Gal(b1-3)[Fuc(a1-4)]GlcNAc(b1-2)Man(a1-3)[Fuc(a1-2)Gal(b1-3)[Fuc(a1-4)]GlcNAc(b1-2)Man(a1-3)]Man(b1-4)GlcNAc(b1-4)GlcNAc
# Outline: as §1
# [19] = target: Fuc(a1-2)Gal(b1-3)[Fuc(a1-4)]GlcNAc(b1-3)[Gal(b1-4)GlcNAc(b1-6)]Gal(b1-4)Glc
# Outline: as §1
# [20] = target: Fuc(a1-2)Gal(b1-4)GlcNAc6S
# Outline: as §1
# [21] = target: Fuc(a1-2)Gal(b1-4)[Fuc(a1-3)]GlcNAc
# Outline: as §1
# Fuc(a1-2)GlcNAc = target: Fuc(a1-2)GlcNAc
# Outline: as §1
# [22] = target: Fuc(a1-2)[Gal(a1-3)]Gal(b1-3)GalNAc
# Outline: as §1
# [23] = target: Fuc(a1-2)[Gal(a1-3)]Gal(b1-4)Glc
# Outline: as §1
# [24] = target: Fuc(a1-2)[Gal(a1-3)]Gal(b1-4)GlcNAc(b1-6)GalNAc
# Outline: as §1
# [25] = target: Fuc(a1-2)[GalNAc(a1-3)]Gal
# Outline: as §1
# [26] = target: Fuc(a1-2)[GalNAc(a1-3)]Gal(b1-4)GlcNAc(b1-3)GalNAc
# Outline: as §1
# [27] = target: Fuc(a1-3)[Gal(b1-4)]GlcNAc(b1-3)Gal(b1-4)[Fuc(a1-3)]GlcNAc(b1-3)Gal(b1-4)[Fuc(a1-3)]GlcNAc
# Outline: as §1
# [28] = target: Fuc(a1-3)[Gal3S(b1-4)]Glc6S
# Outline: as §1
# Gal(b1-3)GalNAc(b1-3)Gal = target: Gal(b1-3)GalNAc(b1-3)Gal
# Outline: as §1
# [29] = target: Gal(b1-3)GalNAc(b1-3)Gal(a1-4)Gal(b1-4)Glc
# Outline: as §1
# Gal(b1-4)Gal = target: Gal(b1-4)Gal
# Outline: as §1
# [30] = target: Gal(b1-4)GlcNAc(b1-3)Gal(b1-4)GlcNAc(b1-3)Gal(b1-4)GlcNAc(b1-2)Man(a1-3)[Gal(b1-4)GlcNAc(b1-3)Gal(b1-4)GlcNAc(b1-3)Gal(b1-4)GlcNAc(b1-2)Man(a1-6)]Man(b1-4)GlcNAc(b1-4)GlcNAc
# Outline: as §1
# [31] = target: Gal(b1-4)GlcNAc(b1-3)Gal(b1-4)GlcNAc(b1-3)Gal(b1-4)GlcNAc(b1-3)Gal(b1-4)GlcNAc(b1-2)Man(a1-3)[Gal(b1-4)GlcNAc(b1-3)Gal(b1-4)GlcNAc(b1-3)Gal(b1-4)GlcNAc(b1-3)Gal(b1-4)GlcNAc(b1-2)Man(a1-6)]Man(b1-4)GlcNAc(b1-4)GlcNAc
# Outline: as §1
# [32] = target: Gal(b1-4)GlcNAc(b1-3)Gal(b1-4)GlcNAc(b1-3)GalNAc
# Outline: as §1
# [33] = target: Gal(b1-4)GlcNAc(b1-3)Gal(b1-4)GlcNAc(b1-3)[Gal(b1-4)GlcNAc(b1-3)Gal(b1-4)GlcNAc(b1-6)]GalNAc
# Outline: as §1
# Gal3S(b1-3)GalNAc = target: Gal3S(b1-3)GalNAc
# Outline: as §1
# [34] = target: Gal3S(b1-4)[Fuc(a1-3)]GlcNAc6S
# Outline: as §1
# Gal3S6S(b1-4)GlcNAc = target: Gal3S6S(b1-4)GlcNAc
# Outline: as §1
# Gal6S(b1-4)Glc = target: Gal6S(b1-4)Glc
# Outline: as §1
# Gal6S(b1-4)GlcNAc = target: Gal6S(b1-4)GlcNAc
# Outline: as §1
# [35] = target: GalNAc(b1-4)GlcNAc(b1-2)Man(a1-3)[GalNAc(b1-4)GlcNAc(b1-2)Man(a1-6)]Man(b1-4)GlcNAc(b1-4)GlcNAc
# Outline: as §1
# [36] = target: GlcNAc(b1-2)Man(a1-3)[GlcNAc(b1-2)Man(a1-6)]Man(b1-4)GlcNAc(b1-4)GlcNAc
# Outline: as §1
binder,measurement,setting,value
B1,glycan array binding signal (z-score),[1],6.04
same,glycan array binding signal (z-score),[2],5.88
same,glycan array binding signal (z-score),Fuc(a1-2)Gal(b1-4)GlcNAc,-0.207
same,glycan array binding signal (z-score),Gal(a1-3)Gal(b1-4)Glc,-0.222
same,glycan array binding signal (z-score),[3],5.7
same,glycan array binding signal (z-score),[4],-0.207
same,glycan array binding signal (z-score),[5],-0.213
same,glycan array binding signal (z-score),[6],5.89
same,glycan array binding signal (z-score),[7],5.74
same,glycan array binding signal (z-score),[8],-0.16
same,glycan array binding signal (z-score),[9],2.77
same,glycan array binding signal (z-score),[10],-0.221
same,glycan array binding signal (z-score),Gal3S(b1-4)Glc,-0.008
same,glycan array binding signal (z-score),Gal4S(b1-4)GlcNAc,-0.202
same,glycan array binding signal (z-score),GalNAc(a1-3)Gal,-0.215
same,glycan array binding signal (z-score),[11],0.204
same,glycan array binding signal (z-score),[12],-0.213
same,glycan array binding signal (z-score),[13],-0.223
same,glycan array binding signal (z-score),[14],-0.226
same,glycan array binding signal (z-score),[15],-0.208
same,glycan array binding signal (z-score),[16],-0.213
same,glycan array binding signal (z-score),[17],-0.223
B2,glycan array binding signal (z-score),[1],0.013
same,glycan array binding signal (z-score),[18],0.157
same,glycan array binding signal (z-score),[19],-0.265
same,glycan array binding signal (z-score),Fuc(a1-2)Gal(b1-4)GlcNAc,0.463
same,glycan array binding signal (z-score),[20],-0.057
same,glycan array binding signal (z-score),[21],4.58
same,glycan array binding signal (z-score),Fuc(a1-2)GlcNAc,2.03
same,glycan array binding signal (z-score),[22],0.102
same,glycan array binding signal (z-score),[23],-0.211
same,glycan array binding signal (z-score),[24],-0.201
same,glycan array binding signal (z-score),[25],-0.25
same,glycan array binding signal (z-score),[26],-0.219
same,glycan array binding signal (z-score),[27],8.86
same,glycan array binding signal (z-score),[28],0.757
same,glycan array binding signal (z-score),Gal(b1-3)GalNAc(b1-3)Gal,-0.295
same,glycan array binding signal (z-score),[29],0.007
same,glycan array binding signal (z-score),[4],-0.389
same,glycan array binding signal (z-score),[5],-0.277
same,glycan array binding signal (z-score),Gal(b1-4)Gal,-0.131
same,glycan array binding signal (z-score),[30],3.1
same,glycan array binding signal (z-score),[31],0.014
same,glycan array binding signal (z-score),[32],2.04
same,glycan array binding signal (z-score),[33],2.93
same,glycan array binding signal (z-score),Gal3S(b1-3)GalNAc,-0.003
same,glycan array binding signal (z-score),[34],-0.287
same,glycan array binding signal (z-score),Gal3S6S(b1-4)GlcNAc,0.068
same,glycan array binding signal (z-score),Gal6S(b1-4)Glc,-0.131
same,glycan array binding signal (z-score),Gal6S(b1-4)GlcNAc,-0.022
same,glycan array binding signal (z-score),[35],1.48
same,glycan array binding signal (z-score),[36],-0.3
